Hits are enriched below; roughly 2.3% of the tested compounds scored in any of these assays.
TAG inh: inhibitors of triacylglycerol accumulation, primary screen, cell-based, uHTS, fluorescence, H9c2; H9c2 cells, Nile Red lipid (TAG) fluorescence; cells loaded with 200 µM oleic acid; inhibition, % at 12.5 µM; 230,000 tested, 0.66% active; AID 651582, 2012;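 active means pattern-corrected inhibition of lipid staining of at least 50% with the nuclear-stain viability signal not falling by more than 50%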;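 further: 0% = DMSO wells and 100% = triacsin C control wells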
FAS TE block: FAS thioesterase domain inhibitors, primary screen, biochemical, fluorescence intensity, uHTS | Fatty acid synthase (Homo sapiens), P49327 | recombinant FAS-TE, OMFH fluorogenic substrate, fluorescence endpoint | inhibition, % at 15 µM | 360,000 tested, 0.67% active;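 active means compounds whose normalised, plate-corrected inhibition of enzyme fluorescence in the single-dose primary screen is 50% or more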;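 further: 0% = DMSO with enzyme and 100% = substrate without enzyme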
MIN6 prolif: inducers of MIN6 beta-cell proliferation, primary screen, ATP luminescence, uHTS; MIN6 cells proliferation, ATPlite luminescence, 48 h; cells starved in 0.2% serum; 100% = growth in 10% serum; proliferation, % at 10 µM; 330,000 tested, 0.29% active;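 active means compounds whose signal lies at least 3.5 SD above the mean of all wells on their plate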;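 further: 0% = DMSO-treated cells in low-serum medium and 100% = 10% serum control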
aDG glyco up: activators of alpha-DG glycosylation, primary screen, uHTS, Pro5-aDG cells, AlphaScreen | activation, % at 10 µM | alpha-DG glycosylation AlphaScreen (IIH6); 0% Pro5, 100% B10-LARGE cell signal | 360,000 tested, 0.22% active | AID 624168, 2012;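 active means activation of at least 8% versus controls, or a plate z-score of at least 8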;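 further: Pro5 are CHO cells carrying HIG-tagged alpha-DG that lacks glycosylation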
Cardio protect: cardioprotection against H2O2-induced cell death, primary screen, uHTS, H9c2 cells, ATPLite luminescence. H9c2 cardiomyocytes, H2O2 injury protection, 2 h. AID 588492, 2011. 360,000 tested, 0.63% active. protection from H2O2 cell death, % at 20 µM;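 active means compounds giving at least 50% protection of heart cells from peroxide-induced death in the single-dose screen, raw or plate-pattern-corrected value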;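 further: 0% = DMSO wells with peroxide and 100% = DMSO wells without peroxide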
Calpain2 inh: inhibitors of pig calpain II, primary screen, biochemical, fluorogenic peptide substrate, 1536-well; purified calpain II, 30 min; inhibition, % at 16 µM; 220,000 tested, 0.37% active; AID 1236, 2008;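 active means inhibition above about 50%, limit read from the data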
An asterisk follows results filed as active.

How did CCN(CC)C(=O)c1[nH]cnc1C(=O)NCC(=O)OCc1ccccc1 do in these assays?
TAG inh: -2; FAS TE block: -7; MIN6 prolif: 1; aDG glyco up: 0; Cardio protect: 105*

What do the screens show for `Cc1ccc2nsnc2c1S(=O)(=O)N(Cc1ccco1)Cc1cc2cccc(C)c2[nH]c1=O`?
FAS TE block: 8; MIN6 prolif: -1; aDG glyco up: -1; Cardio protect: 73*; Calpain2 inh: -129

What do the screens show for `COc1ccccc1NS(=O)(=O)c1ccc(N/N=C/c2ccccc2OCC(=O)O)c([N+](=O)[O-])c1`?
TAG inh: 5; FAS TE block: -5; MIN6 prolif: -1; aDG glyco up: 0; Cardio protect: 2; Calpain2 inh: -99

Results for C/C(=N\Nc1cc(N2CCCCC2)nc(C)n1)c1ccc(Br)cc1 ?
TAG inh: 13; FAS TE block: 31; MIN6 prolif: -4; aDG glyco up: 0; Cardio protect: -21

Results for COc1ccc(-n2c(=S)[nH]c3cc(C(=O)Nc4ccc(OC)c(OC)c4)ccc3c2=O)cc1 ?
FAS TE block: -4; aDG glyco up: 0; Cardio protect: 7; Calpain2 inh: 60*

What do the screens show for `CC(C)C[C@H](NC(=O)c1nc[nH]c1C(=O)NCC(=O)OCc1ccccc1)C(=O)OCc1ccccc1`?
TAG inh: -1; FAS TE block: 24; MIN6 prolif: -8; aDG glyco up: 0; Cardio protect: -1

Results for COc1cccc(NC(=O)CN(C)C(=O)Cc2n[nH]c(=O)c3ccccc23)c1 ?
TAG inh: 1; FAS TE block: -6; MIN6 prolif: -3; aDG glyco up: 0; Cardio protect: 79*

What do the screens show for `O=C(Nc1nc(-c2ccccn2)cs1)c1ccc(F)c(S(=O)(=O)N2CCOCC2)c1`?
TAG inh: -4; FAS TE block: 37; MIN6 prolif: -6; aDG glyco up: 2; Cardio protect: 65*

How did O=C1C2C3CCC(C3)C2C(=O)N1c1ccc2ccccc2c1 (centres undefined) do in these assays?
TAG inh: -12; FAS TE block: 0; MIN6 prolif: 0; aDG glyco up: 0; Cardio protect: -4

Results for Cc1ccc(C)c(S(=O)(=O)Nc2cc(SCC(=O)O)c(O)c3ccccc23)c1 ?
FAS TE block: 30; aDG glyco up: 8.5*; Cardio protect: -18; Calpain2 inh: 16

Results for CCSc1nc(C)c(C(C)=O)cc1C#N ?
FAS TE block: 13; MIN6 prolif: 2; aDG glyco up: 0; Cardio protect: -2; Calpain2 inh: 2

What do the screens show for `COc1ccc2c(c1)[C@H]1[C@H](CO2)[C@H](c2ccccc2)[C@]2(C)C(=O)Nc3ccc(Br)cc3C(=O)N12`?
TAG inh: 43; FAS TE block: 33; MIN6 prolif: -6; aDG glyco up: 0; Cardio protect: -5

How did COc1ccc(C(CC(=O)O)c2ccc3c(c2)OCO3)cc1 (centres undefined) do in these assays?
FAS TE block: -6; MIN6 prolif: -1; aDG glyco up: 0; Cardio protect: 2

Results for COc1ccc(-c2cc3nc(C)cc(N4CCN(C(=O)c5ccoc5)CC4)n3n2)cc1 ?
TAG inh: 46; FAS TE block: 2; aDG glyco up: 0; Cardio protect: 54*

Results for Cc1cc2ccccc2c(=O)[nH]1 ?
FAS TE block: -9; MIN6 prolif: -1; aDG glyco up: 0; Cardio protect: 57*; Calpain2 inh: 5

How did O=C(CCl)N(C/C=C/c1ccccc1)c1ccc2c(c1)OCCO2 do in these assays?
TAG inh: 52*; FAS TE block: 12; MIN6 prolif: -6; aDG glyco up: 0; Cardio protect: -29; Calpain2 inh: -22

How did CCOC(=O)CSc1nc2ccccc2c(=O)[nH]1 do in these assays?
TAG inh: 16; FAS TE block: -10; MIN6 prolif: 4; aDG glyco up: 0; Cardio protect: 58*; Calpain2 inh: -6

Results for CCOc1ccccc1NC(=O)COC(=O)c1c[nH]c2ccccc12 ?
TAG inh: -25; FAS TE block: -2; MIN6 prolif: -2; aDG glyco up: 0; Cardio protect: -8

Results for CC(C)Cn1c(N)c(C(=O)COC(=O)c2ccc3c(c2)OCCO3)c(=O)n(C)c1=O ?
TAG inh: -14; FAS TE block: 8; MIN6 prolif: -1; aDG glyco up: 6; Cardio protect: -10; Calpain2 inh: -23

Results for COc1ccccc1NS(=O)(=O)c1cc(NC(=O)Cc2n[nH]c(=O)c3ccccc23)ccc1Cl ?
TAG inh: -18; FAS TE block: 1; MIN6 prolif: -4; aDG glyco up: 0; Cardio protect: 70*

What do the screens show for `CN(C)c1ccc(C(c2ccc(N(C)C)cc2)C(O)c2ccccc2)cc1` (centres undefined)?
TAG inh: -25; FAS TE block: 8; aDG glyco up: -1; Cardio protect: 3

Results for Cc1ccc(C(=O)CSc2nc3ccccc3c(=O)[nH]2)cc1 ?
FAS TE block: -3; MIN6 prolif: -1; aDG glyco up: 0; Cardio protect: 47*; Calpain2 inh: -23

Results for O=C(N/N=C/c1ccncc1)c1ccc(COc2cccc3cccnc23)cc1 ?
TAG inh: -5; FAS TE block: 7; MIN6 prolif: -3; aDG glyco up: 0; Cardio protect: 64*; Calpain2 inh: -28

What do the screens show for `CCOCc1nnc(NC(=O)C2CCN(C(=O)C3CC(=O)N(c4ccc(C)cc4)C3)CC2)s1` (centres undefined)?
FAS TE block: -2; MIN6 prolif: -3; aDG glyco up: 0; Cardio protect: 10

What do the screens show for `Cc1ccc(S(=O)(=O)c2nnn3c2nc(Nc2cccc(C)c2)c2ccccc23)cc1`?
FAS TE block: 2; MIN6 prolif: -1; aDG glyco up: 0; Cardio protect: 4; Calpain2 inh: -209

What do the screens show for `CCOC(=O)c1ccccc1NC(=O)CSc1ccc(-c2ccccn2)nn1`?
TAG inh: 5; FAS TE block: 11; MIN6 prolif: -6; aDG glyco up: 1; Cardio protect: 57*

What do the screens show for `O=C(Nc1ccc(Br)cc1)c1cc([N+](=O)[O-])cc([N+](=O)[O-])c1`?
TAG inh: 18; FAS TE block: 55*; MIN6 prolif: -5; aDG glyco up: 1; Cardio protect: -18

What do the screens show for `Cc1noc(C)c1COc1ccccc1C(=O)N(C)CC(=O)Nc1ccc(F)cc1`?
TAG inh: -4; FAS TE block: 0; MIN6 prolif: 0; aDG glyco up: 0; Cardio protect: 5
